In PubChem BioAssay (NCI):
Compounds without any hit were thinned out: in the full panel of roughly 83,000, 20% have a hit.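 The endpoint reported here, percent growth, reads 100 for growth as untreated, 0 for no net growth and -100 for all cells dead.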 Unmarked numbers belong to inactive results. Activity calls are given as the source filed them. How the source made its calls: active means growth percent below 10; inactive means the rest.

Legend:
Experiment in all cases: NCI-60 one-dose screen, 48 h (100 = growth as untreated, 0 = no growth, -100 = all killed)
Details in all cases: 10 µM unless noted
SK-MEL-2 melanoma = test system: SK-MEL-2 melanoma
EKVX NSCLC = test system: EKVX NSCLC
SN12C renal = test system: SN12C renal
UO-31 renal = test system: UO-31 renal
TK-10 renal = test system: TK-10 renal
ACHN renal = test system: ACHN renal
CAKI-1 renal = test system: CAKI-1 renal
A498 renal = test system: A498 renal
CCRF-CEM leukemia = test system: CCRF-CEM leukemia
MOLT-4 leukemia = test system: MOLT-4 leukemia

Fc1ccc(CNc2c3ccccc3nc3ccccc23)c(F)c1
growth (SK-MEL-2 melanoma): 99.7%
growth (EKVX NSCLC): 45.5%
growth (SN12C renal): 37.2%
growth (UO-31 renal): 30.3%
growth (TK-10 renal): 61%
growth (ACHN renal): 23.4%
growth (CAKI-1 renal): 35.3%
growth (A498 renal): -4.38% (active)
growth (CCRF-CEM leukemia): 53.9%
growth (MOLT-4 leukemia): 23.8%

N#Cc1c(-c2ccc(Cl)cc2)nc(NN2C(=O)c3ccccc3C2=O)nc1N1CCOCC1
growth (SK-MEL-2 melanoma): 110%
growth (EKVX NSCLC): 103%
growth (SN12C renal): 99.9%
growth (UO-31 renal): 84.4%
growth (TK-10 renal): 100%
growth (ACHN renal): 104%
growth (CAKI-1 renal): 90.4%
growth (A498 renal): 94.7%
growth (CCRF-CEM leukemia): 103%
growth (MOLT-4 leukemia): 97.8%

CC(=O)N1N=C(c2ccc(Nc3nc(Nc4ccccc4)nc(Nc4ccccc4)n3)cc2)CC1c1cccc([N+](=O)[O-])c1 (stereo not given)
growth (SK-MEL-2 melanoma): 60.6%
growth (EKVX NSCLC): 77.3%
growth (SN12C renal): 96.3%
growth (UO-31 renal): 63.9%
growth (TK-10 renal): 127%
growth (ACHN renal): 94.2%
growth (CAKI-1 renal): 91.7%
growth (A498 renal): 94.5%
growth (CCRF-CEM leukemia): 94.3%
growth (MOLT-4 leukemia): 84.5%

COc1ccc(/C=N\Nc2nc(SCCC(C)C)nc(-c3ccc(OC)cc3)c2C#N)cc1
growth (SK-MEL-2 melanoma): 103%
growth (EKVX NSCLC): 44.8%
growth (SN12C renal): 32.2%
growth (UO-31 renal): -41.4% (active)
growth (TK-10 renal): 11.2%
growth (ACHN renal): -41.5% (active)
growth (CAKI-1 renal): 17%
growth (A498 renal): 98.5%
growth (CCRF-CEM leukemia): 31.4%
growth (MOLT-4 leukemia): 65.1%

O=C(/C=C/c1ccccc1)Nc1ncc(Cc2ccccc2Cl)s1
growth (SK-MEL-2 melanoma): 25.7%
growth (EKVX NSCLC): 38.2%
growth (SN12C renal): 37.2%
growth (UO-31 renal): 39.2%
growth (TK-10 renal): 44.6%
growth (ACHN renal): 33.3%
growth (CAKI-1 renal): 26.2%
growth (A498 renal): -6.96% (active)
growth (CCRF-CEM leukemia): 15.9%
growth (MOLT-4 leukemia): 34.2%

COc1ccc(-c2nc3cc(C(=O)NCc4ccccc4)ccc3n2C2CCCCC2)cc1
growth (SK-MEL-2 melanoma): 91.3%
growth (EKVX NSCLC): 46.4%
growth (SN12C renal): 94.6%
growth (UO-31 renal): 61.6%
growth (TK-10 renal): 90.9%
growth (ACHN renal): 74.3%
growth (CAKI-1 renal): 70.5%
growth (A498 renal): 82.4%
growth (CCRF-CEM leukemia): 76.8%
growth (MOLT-4 leukemia): 66.6%

O=C(O)CCN1C(=O)/C(=C/C(Cl)=C/c2ccccc2)SC1=S
growth (SK-MEL-2 melanoma): 43.7%
growth (EKVX NSCLC): 39.1%
growth (SN12C renal): 11.9%
growth (UO-31 renal): 35.8%
growth (TK-10 renal): 49.7%
growth (ACHN renal): -65.3% (active)
growth (CAKI-1 renal): 23.8%
growth (A498 renal): 43.5%
growth (CCRF-CEM leukemia): 1.73% (active)
growth (MOLT-4 leukemia): 10.6%

COC12C=C/C(=C(/C(=O)OCc3ccncn3)C(=O)CCCCCCCCC3(OC)C=C/C(=C(/C(=O)OCc4ccncn4)C(=O)CCCCCCCC1)O3)O2
growth (SK-MEL-2 melanoma): 11.6%
growth (EKVX NSCLC): -15.5% (active)
growth (SN12C renal): -10.7% (active)
growth (UO-31 renal): -50.7% (active)
growth (TK-10 renal): 9.83% (active)
growth (ACHN renal): -74.8% (active)
growth (CAKI-1 renal): -28.4% (active)
growth (A498 renal): -86.3% (active)
growth (CCRF-CEM leukemia): -15.2% (active)
growth (MOLT-4 leukemia): -7.71% (active)

O=C1NC(=C(Cl)Cl)/C(=N\S(=O)(=O)NCc2ccccc2)N1
growth (SK-MEL-2 melanoma): 103%
growth (EKVX NSCLC): 118%
growth (SN12C renal): 90.7%
growth (UO-31 renal): 94.1%
growth (TK-10 renal): 107%
growth (ACHN renal): 110%
growth (CAKI-1 renal): 101%
growth (A498 renal): 104%
growth (CCRF-CEM leukemia): 75%
growth (MOLT-4 leukemia): 85.5%

Cc1cc(C(=O)Nc2ncc(Cc3cccc(C(F)(F)F)c3)s2)c2ccccc2n1
growth (SK-MEL-2 melanoma): -16% (active)
growth (EKVX NSCLC): 43.2%
growth (SN12C renal): 47.7%
growth (UO-31 renal): 29%
growth (TK-10 renal): 49.5%
growth (ACHN renal): 28.1%
growth (CAKI-1 renal): 13.3%
growth (A498 renal): 0.174% (active)
growth (CCRF-CEM leukemia): 11.8%
growth (MOLT-4 leukemia): 14.9%

N#Cc1c(-c2ccccc2)[nH]c2ncc(-c3ccccc3)n2c1=O
growth (SK-MEL-2 melanoma): 72.9%
growth (EKVX NSCLC): 75.3%
growth (SN12C renal): 99.5%
growth (UO-31 renal): 65.4%
growth (TK-10 renal): 120%
growth (ACHN renal): 83.4%
growth (CAKI-1 renal): 83.4%
growth (A498 renal): 102%
growth (CCRF-CEM leukemia): 104%
growth (MOLT-4 leukemia): 101%

COC1=CC(c2ccc[nH]2)=N/C1=C\c1[nH]c(C)c(C(=O)OC(C)C)c1C
growth (SK-MEL-2 melanoma): -61.6% (active)
growth (EKVX NSCLC): -41.9% (active)
growth (SN12C renal): -2.47% (active)
growth (UO-31 renal): -87.5% (active)
growth (TK-10 renal): 3.42% (active)
growth (ACHN renal): -82.9% (active)
growth (CAKI-1 renal): -32.4% (active)
growth (A498 renal): -37.8% (active)
growth (CCRF-CEM leukemia): 13.5%
growth (MOLT-4 leukemia): -5.6% (active)

COc1ccc(/C=C(\C#N)n2nnc3cc(Cl)ccc32)cc1
growth (SK-MEL-2 melanoma): 26.1%
growth (EKVX NSCLC): 11.4%
growth (SN12C renal): 11.7%
growth (UO-31 renal): 25.9%
growth (TK-10 renal): 25.6%
growth (ACHN renal): 14.6%
growth (CAKI-1 renal): 32.7%
growth (A498 renal): -23.5% (active)
growth (CCRF-CEM leukemia): 12.4%
growth (MOLT-4 leukemia): 14.2%
